Test results: PubChem BioAssay (Tox21)
Results filed as inconclusive are left out. Active and inactive are the calls of the source. Unless noted, the call rests on the fitted dose curve; in most records, active means well fitted curve in the direction sought with a large enough effect in the repeat runs; inconclusive means weak or mixed curves; inactive means no such curve, though single readings can be large; an effect the other way counts as inactive or inconclusive.

Key:
[1] = qHTS assay to identify small molecule antagonists of the thyroid receptor (TR) signaling pathway (AID 743065); further: series mostly up to about 70 µM; nearly all actives have a fitted effect of over 55% in size
How it was run: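 GH3.TRE-Luc rat pituitary cells (two TREs driving luciferase) were dosed with compound, then stimulated with 1 nM T3 (final) for 23.5 h at 37 C. ONE-Glo luminescence was the read-out, with CellTiter-Fluor fluorescence as the cytotoxicity counter-screen.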

[2] = tested on: thyroid hormone receptor (rat, GH3 cells); experiment: qHTS assay to identify small molecule agonists of the thyroid receptor (TR) signaling pathway (AID 743066; calls by dose curve)
[3] = target: Estrogen receptor (Homo sapiens) (UniProt P03372); experiment: qHTS assay to identify small molecule antagonists of the estrogen receptor alpha (ER-alpha) signaling pathway (AID 743069; active means well fitted curve in the direction sought with a large enough effect in the signal ratio in the repeat runs, not every such curve was filed as active; the % refers to the signal ratio)
How it was run: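 Reporter cells (ER-alpha-bla, HEK293 background) are conditioned overnight in stripped-serum medium (2% charcoal-stripped FBS). Compound and 17beta-estradiol exposure runs 18 hr at 37C, 5% CO2.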

[4] = qHTS assay to identify small molecule antagonists of the estrogen receptor alpha (ER-alpha) signaling pathway - cell viability counter screen (AID 743074; calls by dose curve;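 further: HEK293 cells carrying ER-alpha-UAS-bla reporter stimulated with 17beta-estradiol; nearly all actives have a fitted effect of over 45% in size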)
[5] = target: Estrogen receptor (Homo sapiens) (UniProt P03372); experiment: qHTS assay to identify small molecule agonists of the estrogen receptor alpha (ER-alpha) signaling pathway (AID 743075; calls by dose curve;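 further: HEK293 GripTite cells with ER-alpha and UAS-driven beta-lactamase reporter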)
[6] = target: Estrogen receptor (Homo sapiens) (UniProt P03372); experiment: qHTS assay to identify small molecule agonists of the estrogen receptor alpha (ER-alpha) signaling pathway using the BG1 cell line (AID 743079); further: nearly all actives have a fitted effect of over 20% in size
[7] = qHTS assay to identify small molecule antagonists of the estrogen receptor alpha (ER-alpha) signaling pathway using the BG1 cell line (AID 743080; calls by dose curve;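 further: BG1 cells stimulated with 17beta-estradiol alongside compound; series mostly up to about 70 µM; nearly all actives have a fitted effect of over 25% in size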)
How it was run: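 Readout is ONE-Glo luminescence, taken 30 min at room temperature after reagent addition, preceded by a CellTiter-Fluor viability read; BG1-Luc-4E2 cells had received compound and 17beta-estradiol for 21.5 h at 37 C.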

[8] = qHTS assay to identify small molecule antagonists of the estrogen receptor alpha (ER-alpha) signaling pathway using the BG1 cell line - cell viability counter screen (AID 743081);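 further: compound given together with 17beta-estradiol as the ER stimulus; series mostly up to about 70 µM; nearly all actives have a fitted effect of over 45% in size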
[9] = target: Aromatase (Homo sapiens) (UniProt P11511); experiment: qHTS assay to identify aromatase inhibitors (AID 743083); further: series mostly up to about 70 µM; nearly all actives have a fitted effect of over 55% in size
[10] = qHTS assay to identify aromatase inhibitors - cell viability counter screen (AID 743084);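 further: cells stimulated with testosterone during compound exposure; nearly all actives have a fitted effect of over 55% in size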
[11] = target: Aryl hydrocarbon receptor (Homo sapiens) (UniProt P35869); experiment: qHTS assay to identify small molecule that activate the aryl hydrocarbon receptor (AhR) signaling pathway (AID 743085);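 further: HG2L7.5c1 human HepG2 liver cells with stably integrated DRE-driven firefly reporter; series mostly up to about 70 µM; nearly all actives have a fitted effect of over 15% in size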
How it was run: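 Steps: seed HepG2-AhR-luc cells; allow 5 h at 37C; pin-transfer test compound or vehicle; incubate 24 h at 37C; add viability dye (30 min, 37C) and read fluorescence; add luciferase substrate (30 min, RT) and read luminescence.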

[12] = qHTS assay to identify small molecule that activate the aryl hydrocarbon receptor (AhR) signaling pathway - cell viability counter screen (AID 743086);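 further: HepG2 liver cells carrying the AhR DRE luciferase reporter; series mostly up to about 70 µM; nearly all actives have a fitted effect of over 45% in size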
How it was run: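 HepG2-AhR-luc (HG2L7.5c1) cells, 4000/well, treated 24 h at 37 C with compound; viability measured as CellTiter-Fluor fluorescence after 30 min in the same wells as the luciferase read.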

[13] = target: Peroxisome proliferator-activated receptor gamma (Homo sapiens) (UniProt P37231); experiment: qHTS assay to identify small molecule agonists of the peroxisome proliferator-activated receptor gamma (PPARg) signaling pathway (AID 743094; active means well fitted activation curve with a large enough effect in the signal ratio in the repeat runs, not every such curve was filed as active; the % refers to the signal ratio)
How it was run: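 Compounds dissolved in DMSO were added to PPARg UAS-bla HEK293H cells for 17 h at 37C, and reporter expression was quantified by fluorescence intensity after 1 h with LiveBLAzer B/G FRET substrate.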

[14] = target: Peroxisome proliferator-activated receptor gamma (Homo sapiens) (UniProt P37231); experiment: qHTS assay to identify small molecule antagonists of the peroxisome proliferator-activated receptor gamma (PPARg) signaling pathway (AID 743191; calls by dose curve; further: series mostly up to about 63 µM; nearly all actives have a fitted effect of over 30% in size)
How it was run: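 GeneBLAzer PPARg UAS-bla HEK293H cells, 5 h post-plating, exposed to compounds 17 h at 37C. LiveBLAzer B/G FRET substrate added for 1 h at room temperature; beta-lactamase reporter read by fluorescence intensity.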

[15] = qHTS assay to identify small molecule antagonists of the peroxisome proliferator-activated receptor gamma (PPARg) signaling pathway - cell viability counter screen (AID 743194); further: nearly all actives have a fitted effect of over 55% in size
How it was run: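 Cytotoxicity counter screen in PPARg-bla HEK293H cells, same wells as reporter assay. Compounds plus 50 nM rosiglitazone (final) for 17 h at 37 C, then viability read by CellTiter-Glo luminescence.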

[16] = qHTS assay for small molecule agonists of the antioxidant response element (ARE) signaling pathway (AID 743202; active means well fitted activation curve with a large enough effect in the signal ratio in the repeat runs, not every such curve was filed as active; the % refers to the signal ratio)
How it was run: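 Agonist mode reporter screen: HepG2 cells with ARE-controlled beta-lactamase are incubated with test compounds for 16 h at 37 C, and beta-lactamase activity is measured as fluorescence of cleaved B/G FRET substrate.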

[17] = qHTS assay for small molecule agonists of the antioxidant response element (ARE) signaling pathway - cell viability counter screen (AID 743203; calls by dose curve; further: nearly all actives have a fitted effect of over 55% in size)
How it was run: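 Following 16 hrs of compound treatment at 37C, HepG2 cells with an ARE-controlled beta-lactamase gene were lysed with CellTiter-Glo. Luminescence was read after 30 min at room temperature.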

[18] = qHTS assay for small molecule activators of the heat shock response signaling pathway - cell viability counter screen (AID 743209); further: nearly all actives have a fitted effect of over 50% in size
How it was run: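 Readout: CellTiter-Glo luminescence, 30 min at room temperature. System: HSE-bla HeLa cells, 1500/well, plated overnight. Treatment: compounds in DMSO, 5 h at 37 C.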

[19] = qHTS assay to identify small molecule agonists of the peroxisome proliferator-activated receptor delta (PPARd) signaling pathway - cell viability counter screen (AID 743211); further: nearly all actives have a fitted effect of over 55% in size
How it was run: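 Viability of GeneBLAzer PPARd UAS-bla HEK293H cells was assessed after 17 h compound incubation at 37C, using CellTiter-Glo reagent added after the reporter read and luminescence recorded 30 min later.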

[20] = qHTS assay for small molecule activators of the heat shock response signaling pathway (AID 743210; active means well fitted activation curve with a large enough effect in the signal ratio in the repeat runs, with a control signal flat, not every such curve was filed as active; the % refers to the signal ratio;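 further: HeLa cells with beta-lactamase reporter driven by heat shock elements; series mostly up to about 63 µM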)
How it was run: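 Quantitative high-throughput format using an engineered HeLa line in which heat shock response elements drive beta-lactamase; after 5 h with compound, cells received a B/G FRET substrate and fluorescence was read.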

Measured: Potency

Sequence of Aromatase (Homo sapiens) (P11511 whole entry, looked up): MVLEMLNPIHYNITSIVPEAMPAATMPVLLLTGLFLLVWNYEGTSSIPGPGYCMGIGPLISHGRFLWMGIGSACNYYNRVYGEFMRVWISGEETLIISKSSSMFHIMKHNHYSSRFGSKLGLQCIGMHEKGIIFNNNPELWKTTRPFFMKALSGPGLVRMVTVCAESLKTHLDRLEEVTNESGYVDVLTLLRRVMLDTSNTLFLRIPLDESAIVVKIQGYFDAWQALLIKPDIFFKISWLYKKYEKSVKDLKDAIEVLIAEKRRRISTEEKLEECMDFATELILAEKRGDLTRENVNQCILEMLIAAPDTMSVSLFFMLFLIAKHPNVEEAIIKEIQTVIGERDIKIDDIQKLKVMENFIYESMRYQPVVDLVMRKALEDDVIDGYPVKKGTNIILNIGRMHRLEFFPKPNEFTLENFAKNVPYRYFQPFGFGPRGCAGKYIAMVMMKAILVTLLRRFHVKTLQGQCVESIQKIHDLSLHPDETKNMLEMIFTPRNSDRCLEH
Sequence of Aryl hydrocarbon receptor (Homo sapiens) (P35869 whole entry, looked up): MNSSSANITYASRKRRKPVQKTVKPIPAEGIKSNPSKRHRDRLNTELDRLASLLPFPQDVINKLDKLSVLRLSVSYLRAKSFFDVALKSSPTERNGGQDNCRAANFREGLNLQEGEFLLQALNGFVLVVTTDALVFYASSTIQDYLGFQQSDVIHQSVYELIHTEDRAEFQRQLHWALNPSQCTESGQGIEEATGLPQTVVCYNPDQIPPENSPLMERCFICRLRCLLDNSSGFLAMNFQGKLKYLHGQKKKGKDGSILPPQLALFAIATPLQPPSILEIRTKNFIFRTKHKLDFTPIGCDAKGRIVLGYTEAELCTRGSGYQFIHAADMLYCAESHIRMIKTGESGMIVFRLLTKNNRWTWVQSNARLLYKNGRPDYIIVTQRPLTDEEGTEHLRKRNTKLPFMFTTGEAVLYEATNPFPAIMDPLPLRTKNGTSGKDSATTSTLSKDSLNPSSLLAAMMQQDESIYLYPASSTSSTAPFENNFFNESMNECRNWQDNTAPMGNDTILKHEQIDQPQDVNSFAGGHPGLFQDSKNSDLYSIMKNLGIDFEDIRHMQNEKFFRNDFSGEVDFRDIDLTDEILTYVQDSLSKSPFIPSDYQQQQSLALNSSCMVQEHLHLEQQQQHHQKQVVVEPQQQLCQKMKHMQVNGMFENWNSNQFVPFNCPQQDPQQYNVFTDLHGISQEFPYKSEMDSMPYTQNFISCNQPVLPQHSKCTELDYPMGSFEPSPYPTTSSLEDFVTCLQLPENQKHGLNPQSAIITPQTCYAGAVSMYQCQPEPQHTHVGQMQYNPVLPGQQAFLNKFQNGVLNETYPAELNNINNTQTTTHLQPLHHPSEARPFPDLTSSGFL
Sequence of Peroxisome proliferator-activated receptor gamma (Homo sapiens) (P37231 whole entry, looked up): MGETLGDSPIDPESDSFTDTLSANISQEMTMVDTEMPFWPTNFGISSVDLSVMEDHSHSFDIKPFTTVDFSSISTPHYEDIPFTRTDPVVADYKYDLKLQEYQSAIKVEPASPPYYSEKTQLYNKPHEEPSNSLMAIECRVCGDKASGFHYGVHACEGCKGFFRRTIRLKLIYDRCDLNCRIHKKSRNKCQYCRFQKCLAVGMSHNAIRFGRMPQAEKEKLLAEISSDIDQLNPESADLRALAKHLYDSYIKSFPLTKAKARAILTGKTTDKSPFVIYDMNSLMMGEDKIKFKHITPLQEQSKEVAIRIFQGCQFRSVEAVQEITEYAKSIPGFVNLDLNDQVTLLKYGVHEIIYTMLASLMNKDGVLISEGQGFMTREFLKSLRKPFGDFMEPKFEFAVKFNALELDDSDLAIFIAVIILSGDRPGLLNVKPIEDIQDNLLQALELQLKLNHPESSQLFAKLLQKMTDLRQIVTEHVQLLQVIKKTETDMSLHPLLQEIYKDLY
Sequence of Estrogen receptor (Homo sapiens) (P03372 whole entry, looked up): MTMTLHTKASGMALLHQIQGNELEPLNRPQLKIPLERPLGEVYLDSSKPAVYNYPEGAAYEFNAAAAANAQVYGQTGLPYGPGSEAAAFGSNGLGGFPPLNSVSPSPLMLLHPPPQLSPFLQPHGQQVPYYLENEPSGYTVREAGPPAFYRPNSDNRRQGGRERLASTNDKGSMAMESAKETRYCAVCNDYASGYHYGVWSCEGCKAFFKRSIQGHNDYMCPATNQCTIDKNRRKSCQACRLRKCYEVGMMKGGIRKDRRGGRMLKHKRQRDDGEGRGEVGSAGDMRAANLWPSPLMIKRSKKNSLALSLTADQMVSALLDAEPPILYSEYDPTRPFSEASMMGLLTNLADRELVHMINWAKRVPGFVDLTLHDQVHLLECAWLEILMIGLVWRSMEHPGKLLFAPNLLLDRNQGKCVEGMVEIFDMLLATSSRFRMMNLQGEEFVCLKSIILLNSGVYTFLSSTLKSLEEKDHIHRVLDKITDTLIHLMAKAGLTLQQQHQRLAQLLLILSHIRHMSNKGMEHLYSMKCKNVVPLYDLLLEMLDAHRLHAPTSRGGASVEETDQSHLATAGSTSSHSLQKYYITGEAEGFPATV

CCC(O)OC(O)CC (centres undefined)
not listed: [20]
inactive: all other assays above

CCOC(=O)NNc1nncc2ccccc12
not listed: [14]
inactive: all other assays above

c1c[nH]cn1
not listed: [16]
inactive: all other assays above

Cc1cc(C)c(C)cc1C
inactive: all assays above

CC(=O)c1ccccc1
not listed: [14]
inactive: all other assays above

C=C(C)C(=O)O[C@H]1C[C@@H]2CC[C@@]1(C)C2(C)C
not listed: [14]
inactive: all other assays above

CC(C)c1ccc(S(=O)(=O)O)cc1
not listed: [14]
inactive: all other assays above
